Test [1] can be described thus: NCI Yeast Anticancer Drug Screen. Data for the rad50 strain (AID 155).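 Note: 0% = growth of vehicle-only cultures of the same strain.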 Conditions: S. cerevisiae rad50 strain growth inhibition, stronger effect = higher value. The method, boiled down:
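Cells are treated with compound, grown, and their growth is then scored against vehicle-only cultures of the same repair-deficient yeast strain.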

A short description of test [2]: NCI Yeast Anticancer Drug Screen. Data for the mec2-1 strain (AID 157). Conditions: S. cerevisiae mec2-1 strain, stronger effect = higher value. In short, it runs like this:
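Compounds were applied to mec2-1 yeast cells. Their growth was then compared with that of vehicle-treated cultures to give growth inhibition.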

Test [3] can be described thus: NCI Yeast Anticancer Drug Screen. Data for the sgs1 mgt1 strain (AID 161).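 Note: 0% = growth of cultures given vehicle only.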 Conditions: S. cerevisiae sgs1 mgt1 strain, stronger effect = higher value. The method, boiled down:
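This yeast growth screen uses a strain with defined DNA-repair lesions; compound-treated growth is compared with vehicle-treated growth.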

A short description of test [4]: NCI Yeast Anticancer Drug Screen. Data for the cln2 rad14 strain (AID 165).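 Note: 0% = growth equal to vehicle treated cultures.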 Conditions: S. cerevisiae cln2 rad14 strain, stronger effect = higher value. In short, it runs like this:
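Strain: cln2 rad14 yeast, altered in cell cycle control and DNA damage repair. Read-out: growth inhibition vs vehicle.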

The nature of test [5]: NCI Yeast Anticancer Drug Screen. Data for the bub3 strain (AID 167). Conditions: S. cerevisiae bub3 mutant strain, stronger effect = higher value. The method, boiled down: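 Part of a panel of yeast mutants defective in DNA damage repair or cell cycle regulation. Each strain is grown with compound, and inhibition is calculated relative to solvent-treated cultures.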
The nature of test [6]: NCI Yeast Anticancer Drug Screen. Data for the mlh1 rad18 strain (AID 175). The note with it: S. cerevisiae mlh1 rad18 strain growth inhibition, stronger effect = higher value. The method, boiled down:
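A repair-deficient yeast strain is exposed to test compound, and growth is scored relative to vehicle-treated controls.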

The mark [7] stands for this setting: at 5.0 µM (retest, dose inferred, filed as 0.5).
Setting [8] is: at 50.0 µM (retest, dose inferred, filed as 5.0).

Compounds without any hit were thinned out: in the full panel of roughly 79,000, 15% have a hit. Unmarked numbers belong to inactive results. Active and inactive are the calls of the source. Cut-off read from the data, not from the text of the source: active = growth inhibition above about 70%; inactive = the rest.

Take `C=C1CC(C)(C)C(c2ccccc2)OC1=O` (configuration not stated): the growth inhibition is 1% in test [1] (setting [7]); 60% in test [1] (setting [8]); 53% in test [1] (at 50.0 µM); 7% in test [2] (setting [7]); 80% (active) in test [2] (setting [8]); 31.7% in test [2] (at 50.0 µM). Further, the growth inhibition in test [3] (setting [7]) was 8%; in test [3] (setting [8]) it was 98% (active); in test [3] (at 50.0 µM) it was 97.1% (active); in test [4] (setting [7]) it was -4%; in test [4] (setting [8]), 25%; in test [4] (at 50.0 µM) it was 5.55%. Further, the growth inhibition in test [5] (setting [7]) was -7%; in test [5] (setting [8]) it was 80% (active); in test [5] (at 50.0 µM), 73.5% (active); in test [6] (setting [7]), 13%; in test [6] (setting [8]), 87% (active); in test [6] (at 50.0 µM), 77.8% (active).

Consider `CSCCOC(=O)c1cc(NC(=S)c2ccoc2C)ccc1Cl`, for which the growth inhibition in test [1] (setting [7]) is 13%; in test [1] (setting [8]), 78% (active); in test [1] (at 50.0 µM), 82.5% (active); in test [2] (setting [7]) it was -8%; in test [2] (setting [8]) it was 78% (active); in test [2] (at 50.0 µM), 68.9%. For the same compound, the growth inhibition in test [3] (setting [7]) is 10%; in test [3] (setting [8]), 85% (active); in test [3] (at 50.0 µM) it was 66.4%; in test [4] (setting [7]), 14%; in test [4] (setting [8]), 83% (active); in test [4] (at 50.0 µM), 67%. In addition, the growth inhibition in test [5] (setting [7]) was 17%; in test [5] (setting [8]), 88% (active); in test [5] (at 50.0 µM) it was 73.9% (active); in test [6] (setting [7]), -7%; in test [6] (setting [8]) it was 85% (active); in test [6] (at 50.0 µM), 63%.

On to `Brc1ccc(N2COc3ccc4ccccc4c3C2)cc1`, for which the growth inhibition in test [1] (setting [7]) is 9%; in test [1] (setting [8]), -23%; in test [1] (at 50.0 µM) it was 19.2%; in test [2] (setting [7]), 19%; in test [2] (setting [8]), -1%; in test [2] (at 50.0 µM), 35.5%. Besides, the growth inhibition in test [3] (setting [7]) is 16%; in test [3] (setting [8]), -4%; in test [3] (at 50.0 µM) it was 62.4%; in test [4] (setting [7]) it was -17%; in test [4] (setting [8]), -3%; in test [4] (at 50.0 µM) it was 0.95%. The growth inhibition is 9% in test [5] (setting [7]); -3% in test [5] (setting [8]); 77.9% (active) in test [5] (at 50.0 µM); 16% in test [6] (setting [7]); 2% in test [6] (setting [8]); 46.4% in test [6] (at 50.0 µM).

Turning to `OC(CBr)c1cc(-c2ccccc2)nc2ccccc12` (configuration not stated), the growth inhibition in test [1] (setting [7]) was -3%; in test [1] (setting [8]) it was 98% (active); in test [1] (at 50.0 µM), -5.25%; in test [2] (setting [7]) it was -2%; in test [2] (setting [8]), 96% (active); in test [2] (at 50.0 µM) it was 18.1%. The growth inhibition in test [3] (setting [7]) was -3%; in test [3] (setting [8]), 97% (active); in test [3] (at 50.0 µM) it was 41.8%; in test [4] (setting [7]), -17%; in test [4] (setting [8]), 93% (active); in test [4] (at 50.0 µM), -24.7%. Further, the growth inhibition in test [5] (setting [7]) is 1%; in test [5] (setting [8]) it was 99% (active); in test [5] (at 50.0 µM), 69.3%; in test [6] (setting [7]) it was -3%; in test [6] (setting [8]), 97% (active); in test [6] (at 50.0 µM) it was 28.2%.

Take `O=[N+]([O-])c1cc(Br)cc2c1nc(NCCCO)c1ccccc12`: the growth inhibition was 42% in test [1] (setting [7]); 93% (active) in test [1] (setting [8]); 95.7% (active) in test [1] (at 50.0 µM); 11% in test [2] (setting [7]); 92% (active) in test [2] (setting [8]); 96.4% (active) in test [2] (at 50.0 µM). Besides, the growth inhibition in test [3] (setting [7]) is 43%; in test [3] (setting [8]) it was 96% (active); in test [3] (at 50.0 µM), 98.5% (active); in test [4] (setting [7]), 33%; in test [4] (setting [8]), 89% (active); in test [4] (at 50.0 µM), 94.3% (active). Also, the growth inhibition in test [5] (setting [7]) was 12%; in test [5] (setting [8]) it was 96% (active); in test [5] (at 50.0 µM), 94.6% (active); in test [6] (setting [7]), 59%; in test [6] (setting [8]), 97% (active); in test [6] (at 50.0 µM), 98.8% (active).

For the compound `N#Cc1c(-c2ccc([N+](=O)[O-])cc2)c(C#N)c(=O)n(NS(=O)(=O)c2ccccc2)c1S`, the growth inhibition was 35% in test [1] (setting [7]); 91% (active) in test [1] (setting [8]); 51.8% in test [1] (at 50.0 µM); 15% in test [2] (setting [7]); 81% (active) in test [2] (setting [8]); 81.6% (active) in test [2] (at 50.0 µM). Besides, the growth inhibition in test [3] (setting [7]) is 17%; in test [3] (setting [8]), 88% (active); in test [3] (at 50.0 µM) it was 78% (active); in test [4] (setting [7]), 46%; in test [4] (setting [8]) it was 67%; in test [4] (at 50.0 µM), 40%. Also, the growth inhibition was 46% in test [5] (setting [7]); 87% (active) in test [5] (setting [8]); 61.6% in test [5] (at 50.0 µM); 31% in test [6] (setting [7]); 81% (active) in test [6] (setting [8]); 78.8% (active) in test [6] (at 50.0 µM).

As for `CCC(c1ccc(O)cc1)C(CC)c1ccc(O)c(CN(C)C)c1` (configuration not stated), the growth inhibition in test [1] (setting [7]) is 1%; in test [1] (setting [8]), 76% (active); in test [1] (at 50.0 µM), 66.8%; in test [2] (setting [7]), 0%; in test [2] (setting [8]), 74% (active); in test [2] (at 50.0 µM), 45.5%. Besides, the growth inhibition in test [3] (setting [7]) was -6%; in test [3] (setting [8]) it was 98% (active); in test [3] (at 50.0 µM) it was 74.2% (active); in test [4] (setting [7]) it was -3%; in test [4] (setting [8]), 83% (active); in test [4] (at 50.0 µM) it was 42.6%. Further, the growth inhibition in test [5] (setting [7]) was -1%; in test [5] (setting [8]) it was 83% (active); in test [5] (at 50.0 µM) it was 36.5%; in test [6] (setting [7]), 2%; in test [6] (setting [8]) it was 96% (active); in test [6] (at 50.0 µM), 65.3%.

Take `CCCCC(=S)N1CCN(c2ccccc2)CC1`: the growth inhibition is -3% in test [1] (setting [7]); -8% in test [1] (setting [8]); 90.3% (active) in test [1] (at 50.0 µM); 10% in test [2] (setting [7]); 12% in test [2] (setting [8]); 62.2% in test [2] (at 50.0 µM). In addition, the growth inhibition was 5% in test [3] (setting [7]); 9% in test [3] (setting [8]); 92.1% (active) in test [3] (at 50.0 µM); -1% in test [4] (setting [7]); -14% in test [4] (setting [8]); 14.9% in test [4] (at 50.0 µM). The growth inhibition in test [5] (setting [7]) was 2%; in test [5] (setting [8]), 20%; in test [5] (at 50.0 µM), 81.7% (active); in test [6] (setting [7]), -2%; in test [6] (setting [8]), -9%; in test [6] (at 50.0 µM), 87.8% (active).

In the case of `COc1ccccc1C1C(Cl)C(=O)N1n1cnc2ccccc2c1=O` (configuration not stated), the growth inhibition in test [1] (setting [7]) was -12%; in test [1] (setting [8]) it was -12%; in test [1] (at 50.0 µM), 83.9% (active); in test [2] (setting [7]), -29%; in test [2] (setting [8]) it was 7%; in test [2] (at 50.0 µM), 49.4%. For the same compound, the growth inhibition is -11% in test [3] (setting [7]); 2% in test [3] (setting [8]); 84.5% (active) in test [3] (at 50.0 µM); 15% in test [4] (setting [7]); 16% in test [4] (setting [8]); 62.3% in test [4] (at 50.0 µM). Besides, the growth inhibition in test [5] (setting [7]) is 9%; in test [5] (setting [8]), 55%; in test [5] (at 50.0 µM) it was 83.2% (active); in test [6] (setting [7]), -5%; in test [6] (setting [8]), -3%; in test [6] (at 50.0 µM) it was 76.8% (active).

The values above are taken from PubChem BioAssay (NCI).
